# Experimental data published in ChEMBL document CHEMBL1157539, “Thousands of chemical starting points for antimalarial lead identification” (Nature, 2010).
# Tested on: Plasmodium falciparum
# Test: GSK_TCMDC: Inhibition of Plasmodium falciparum Dd2 in whole red blood cells, using parasite LDH activity as an index of growth. Test compounds present at 2uM
# Assay type: functional
row,SMILES,Inhibition
1,CN1C(=O)C(=NN=C(S)N2CCOCC2)c2ccccc21,54%
2,CCOC(=O)C(Oc1ccc2ccccc2c1)C(=O)OCC,0%
3,CCCc1cc(OC)c(CC2c3cc(O)c(Cl)cc3CCN2C)cc1OC.Cl (configuration not stated),99%
4,CN1CC[C@@H](Oc2cc(NC(=O)Nc3ccc(Cl)c(C(F)(F)F)c3)ccc2Cl)C1,68%
5,COc1cc(CNCCCCCCNCc2cc(OC)c(OC)c3ccccc23)c2ccccc2c1OC.CS(=O)(=O)O,100%
6,Br.CC(C)(Cc1ccc(Cl)cc1)NCCCCCCNCCc1ccc(O)c(O)c1,0%
7,Cl.NC1=NC2(CCCC2)C(c2ccc(Cl)c(Cl)c2)C(N)=N1 (configuration not stated),3%
8,C(=NN=c1cc(-c2ccccc2)[nH]c2ccccc12)c1cccnc1,13%
9,O=C(NC1CCN(CC2(c3ccccc3F)CCCC2)CC1)c1cc[nH]n1,91%
10,O=C(/C=C/c1ccc(Cl)c(Cl)c1)NCCCCCN1CCCN(C(=O)Nc2ccc([N+](=O)[O-])cc2)CC1,28%
11,CCNc1cc(C(=O)N[C@@H](Cc2ccccc2Cl)[C@H](O)CNC2CCCCC2)cc(N2CCCCS2(=O)=O)c1.Cl,97%
12,O=C(NC1CCN(c2ccnc(Nc3ccc(F)cc3)n2)C1)c1cc2ccccc2s1 (configuration not stated),80%
13,Cn1cncc1C(=O)Nc1cccc(-c2ccc(-c3nc4ccccc4[nH]3)s2)c1,25%
14,COc1ccc2nccc([C@@H](O)CN3CCC(NC(=O)c4cc5c(Cl)cc(Cl)cc5[nH]4)CC3)c2c1,98%
15,CC(O)CNc1nc2ccccc2n1CC(=O)Nc1cccc(C(=O)Nc2cccc(C(F)(F)F)c2)c1 (configuration not stated),95%
16,COc1cc(C(=O)N2CCOC(CCN3CCC4c5ccccc5CC43)(c3ccc(Cl)c(Cl)c3)C2)cc(OC)c1OC (configuration not stated),82%
17,O=C(O)C(F)(F)F.Oc1ccc2[nH]c(-c3cccc(F)c3)nc2c1CNCc1ccccc1,55%
18,Cl.O=S(=O)(NCCCN1CCOCC1)c1ccc2nccc(Nc3ccc(Oc4ccccc4)cc3)c2c1,92%
19,O=C(/C=C/c1ccc(Cl)c(Cl)c1)NCCCCCN1CCCN(C(=O)Nc2cccc(C(F)(F)F)c2)CC1,0%
20,COc1ccc(Nc2nccc(-c3ccc(NC(=O)c4cc5cc(F)ccc5[nH]4)cc3)n2)cc1,26%
21,CCOc1cccc(C2c3c(oc4ccccc4c3=O)C(=O)N2CCN(CC)CC)c1 (configuration not stated),66%
22,CCCCCCCC1=NN2C(=N)C(=Cc3cc(Br)c(OCc4ccc(F)cc4)c(OCC)c3)C(=O)N=C2S1,0%
23,O=C(c1ccccc1NN=C1C(=O)N(c2ccccc2)N=C1c1ccccc1)N1CCOCC1,2%
24,CCCC(CNC(=O)c1cc2c(Cl)cc(Cl)cc2[nH]1)CNc1cc(=O)c2ccccc2[nH]1.O=C(O)C(F)(F)F (configuration not stated),94%
25,CC(C)COc1ccc(C(O)C(CN2CCCCC2)c2ccccc2)cc1 (configuration not stated),89%
26,CO/C(=C\C=C\c1cc2cc(Cl)c(Cl)cc2[nH]1)C(=O)NCCCN(C)CCN(C)c1ccccc1,59%
27,CC(=O)O.C[C@H](NC(=O)[C@H](Cc1ccccc1)NC(=O)OC(C)(C)C)C(=O)N[C@@H](CC1CCCCC1)C(O)CN (some centres not stated),64%

# Tested on: HepG2
# Test: GSK_TCMDC: Percent inhibition of human HepG2 cell line. Test compounds present at 10uM.
# Assay type: functional
row,SMILES,Inhibition
1,Br.CC1(C)NC(N)=NC(=N)N1OCCCOc1ccc([N+](=O)[O-])cc1,68%
2,N=C(N)NCCCCN(Cc1ccccc1)c1ccccc1,0%
3,CCCC[C@H](NC(=O)OC(C)(C)C)C(=O)Nc1ccc(Cc2ccc(NC(=O)[C@H](CCCC)NC(=O)OC(C)(C)C)cc2)cc1,5%
4,COc1ccc(-c2cnc(N)c(-c3ccc(O)c(OC)c3)c2)cn1,23%
5,CN(C)CCNCc1cccc(-c2ccc3c(Nc4ccc(F)cc4Cl)ccnc3c2)c1,17%
6,COCC(=O)Nc1nc2ccccc2[nH]1,0%
7,Cl.c1ccc(COc2ccc(Nc3ncnc4ccc(-c5ccc(CN6CCSCC6)o5)cc34)cc2)cc1,4%
8,CC(=O)Nc1cccc(CN(Cc2ccc(-c3ccc(CNCc4cccnc4)cn3)cc2)C(=O)Cc2cccnc2)c1.O=C(O)C(F)(F)F,0%
9,C[C@H]1CN(Cc2cccc(-c3cc(CNC(=O)c4cccc(CN5CCN(C/C=C/c6ccccc6)CC5)c4)ccc3F)c2)CCN1.O=C(O)C(F)(F)F,98%
10,COc1cccc(CNC[C@@H](O)[C@H](Cc2ccccc2)NC(=O)c2cc(OC(C)C)cc(N3CCCCS3(=O)=O)c2)c1.Cl,8%
11,CC(=O)Nc1ccc(CCNC(C)Cc2ccc(C(=O)Nc3ccc(CC(C)NCCc4cccc(Cl)c4)cc3)cc2)cc1.Cl (configuration not stated),50%
12,Cc1cc(N2CCCC2=O)ccc1-c1ccc(C(=O)N2CCC(Oc3cccc(Cl)c3)CC2)cc1,34%
13,CS(=O)(=O)c1ccc(CNCc2cccc(-c3cccc(-c4nc5cc(C(F)(F)F)ccc5[nH]4)c3)c2)cc1.O=C(O)C(F)(F)F,5%
14,CN1C(=O)C(=NN=C(S)N2CCOCC2)c2ccccc21,57%
15,CCOC(=O)C(Oc1ccc2ccccc2c1)C(=O)OCC,8%
16,CCCc1cc(OC)c(CC2c3cc(O)c(Cl)cc3CCN2C)cc1OC.Cl (configuration not stated),19%
17,CN1CC[C@@H](Oc2cc(NC(=O)Nc3ccc(Cl)c(C(F)(F)F)c3)ccc2Cl)C1,17%
18,COc1cc(CNCCCCCCNCc2cc(OC)c(OC)c3ccccc23)c2ccccc2c1OC.CS(=O)(=O)O,100%
19,Br.CC(C)(Cc1ccc(Cl)cc1)NCCCCCCNCCc1ccc(O)c(O)c1,45%
20,Cl.NC1=NC2(CCCC2)C(c2ccc(Cl)c(Cl)c2)C(N)=N1 (configuration not stated),7%

row,SMILES,Inhibition
1,C(=NN=c1cc(-c2ccccc2)[nH]c2ccccc12)c1cccnc1,23%
2,O=C(NC1CCN(CC2(c3ccccc3F)CCCC2)CC1)c1cc[nH]n1,0%
3,O=C(/C=C/c1ccc(Cl)c(Cl)c1)NCCCCCN1CCCN(C(=O)Nc2ccc([N+](=O)[O-])cc2)CC1,32%
4,CCNc1cc(C(=O)N[C@@H](Cc2ccccc2Cl)[C@H](O)CNC2CCCCC2)cc(N2CCCCS2(=O)=O)c1.Cl,6%
5,O=C(NC1CCN(c2ccnc(Nc3ccc(F)cc3)n2)C1)c1cc2ccccc2s1 (configuration not stated),6%
6,Cn1cncc1C(=O)Nc1cccc(-c2ccc(-c3nc4ccccc4[nH]3)s2)c1,0%
7,COc1ccc2nccc([C@@H](O)CN3CCC(NC(=O)c4cc5c(Cl)cc(Cl)cc5[nH]4)CC3)c2c1,22%
8,CC(O)CNc1nc2ccccc2n1CC(=O)Nc1cccc(C(=O)Nc2cccc(C(F)(F)F)c2)c1 (configuration not stated),2%
9,COc1cc(C(=O)N2CCOC(CCN3CCC4c5ccccc5CC43)(c3ccc(Cl)c(Cl)c3)C2)cc(OC)c1OC (configuration not stated),32%
10,O=C(O)C(F)(F)F.Oc1ccc2[nH]c(-c3cccc(F)c3)nc2c1CNCc1ccccc1,29%
11,Cl.O=S(=O)(NCCCN1CCOCC1)c1ccc2nccc(Nc3ccc(Oc4ccccc4)cc3)c2c1,1%
12,O=C(/C=C/c1ccc(Cl)c(Cl)c1)NCCCCCN1CCCN(C(=O)Nc2cccc(C(F)(F)F)c2)CC1,45%
13,COc1ccc(Nc2nccc(-c3ccc(NC(=O)c4cc5cc(F)ccc5[nH]4)cc3)n2)cc1,21%
14,CCOc1cccc(C2c3c(oc4ccccc4c3=O)C(=O)N2CCN(CC)CC)c1 (configuration not stated),5%
15,CCCCCCCC1=NN2C(=N)C(=Cc3cc(Br)c(OCc4ccc(F)cc4)c(OCC)c3)C(=O)N=C2S1,4%
16,O=C(c1ccccc1NN=C1C(=O)N(c2ccccc2)N=C1c1ccccc1)N1CCOCC1,0%
17,CCCC(CNC(=O)c1cc2c(Cl)cc(Cl)cc2[nH]1)CNc1cc(=O)c2ccccc2[nH]1.O=C(O)C(F)(F)F (configuration not stated),9%
18,CC(C)COc1ccc(C(O)C(CN2CCCCC2)c2ccccc2)cc1 (configuration not stated),11%
19,CO/C(=C\C=C\c1cc2cc(Cl)c(Cl)cc2[nH]1)C(=O)NCCCN(C)CCN(C)c1ccccc1,38%
20,CC(=O)O.C[C@H](NC(=O)[C@H](Cc1ccccc1)NC(=O)OC(C)(C)C)C(=O)N[C@@H](CC1CCCCC1)C(O)CN (some centres not stated),0%
